Hit rate of the full screen: of about 310,000 compounds, about 14,000 (4.5%) showed an effect of 50% or more. The effect is printed as a negative number. Shown is part of a subset that was picked to be rich in strong results.
What follows are molecules tested against human ether-à-go-go-related gene (hERG) potassium channel (human, UniProt Q12809) (assay: primary screen, population patch clamp on CHO cells stably expressing hERG; higher = less effect of the substance).
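Further: peak tail current of the secondary pulse compared with the same well before compound.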

Sequence of human ether-à-go-go-related gene (hERG) potassium channel (Q12809 whole entry, looked up): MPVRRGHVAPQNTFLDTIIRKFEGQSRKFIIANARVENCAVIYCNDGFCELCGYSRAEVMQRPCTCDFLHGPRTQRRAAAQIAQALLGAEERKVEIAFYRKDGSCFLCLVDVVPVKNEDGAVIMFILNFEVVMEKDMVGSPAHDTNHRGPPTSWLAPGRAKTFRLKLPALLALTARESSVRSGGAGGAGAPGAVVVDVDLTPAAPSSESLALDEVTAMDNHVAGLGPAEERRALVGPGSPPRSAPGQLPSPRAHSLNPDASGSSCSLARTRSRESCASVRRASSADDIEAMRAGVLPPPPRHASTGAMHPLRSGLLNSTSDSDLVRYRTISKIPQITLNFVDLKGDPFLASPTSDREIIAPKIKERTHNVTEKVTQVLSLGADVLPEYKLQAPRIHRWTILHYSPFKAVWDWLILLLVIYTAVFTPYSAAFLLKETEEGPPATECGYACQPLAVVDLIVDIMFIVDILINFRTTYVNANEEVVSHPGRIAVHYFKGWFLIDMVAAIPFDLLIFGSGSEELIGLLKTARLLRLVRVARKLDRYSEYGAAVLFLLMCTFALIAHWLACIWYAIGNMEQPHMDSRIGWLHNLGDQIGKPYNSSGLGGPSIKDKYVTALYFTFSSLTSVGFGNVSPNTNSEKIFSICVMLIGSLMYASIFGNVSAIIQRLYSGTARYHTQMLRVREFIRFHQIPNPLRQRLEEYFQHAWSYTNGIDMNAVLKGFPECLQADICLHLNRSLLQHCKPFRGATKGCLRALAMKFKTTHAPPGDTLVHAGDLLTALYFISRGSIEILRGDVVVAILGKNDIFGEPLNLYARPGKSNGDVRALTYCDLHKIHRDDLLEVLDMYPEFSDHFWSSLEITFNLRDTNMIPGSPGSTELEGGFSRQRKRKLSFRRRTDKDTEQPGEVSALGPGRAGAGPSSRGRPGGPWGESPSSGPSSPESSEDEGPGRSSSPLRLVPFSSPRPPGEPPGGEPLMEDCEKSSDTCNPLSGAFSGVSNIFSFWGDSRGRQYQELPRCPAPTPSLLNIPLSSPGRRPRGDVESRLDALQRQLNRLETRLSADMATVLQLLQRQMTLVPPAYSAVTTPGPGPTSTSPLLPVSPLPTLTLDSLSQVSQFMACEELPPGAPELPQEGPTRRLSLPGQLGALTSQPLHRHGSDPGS

SMILES | hERG current change (%, negative = inhibition) at 10uM
CCN(CC)S(=O)(=O)c1ccc(N2CCCC2)c(NC(=O)Cc2cc(OC)c(OC)c(OC)c2)c1 | -8.43%
Cc1cc(C)c2nc(N3CCN(C(=O)c4cccs4)CC3)sc2c1 | 0.575%
O=C(CSc1nnc2ncccn12)Nc1cccc2ccccc12 | 5.09%
COc1ncnc2c1sc1nc(-c3ccccc3)c3c(c12)CCCC3 | 15.6%
O=C(c1ccco1)N1CCN(CC(=O)N2CCCc3c2c(=O)oc2ccc(O)cc32)CC1 | -5.14%
COc1ccc(NS(=O)(=O)c2ccc(N3CCOCC3)c(NC(=O)c3ccccc3Br)c2)cc1 | -11.2%
COc1ccc(NC(=S)N2CCC(NC(=O)c3cccc(F)c3)CC2)cc1 | -16.7%
Cc1ccc(CN2CCC(C(=O)Nc3cccc(-c4cccc(F)c4)c3)CC2)o1 | -69.1%
COc1ccc(-c2cc(C)no2)cc1S(=O)(=O)N1CCCN(Cc2ccc(F)cc2)C1 | -16.9%
CC1CCCN(CCCNC(=O)c2nn(C)c3c2CS(=O)(=O)c2ccccc2-3)C1 (stereo not drawn) | -39.8%
COc1ccc(N2CCN(C(=O)c3ccc(CS(=O)Cc4ccc(Cl)cc4)o3)CC2)cc1 (stereo not drawn) | -50.1%
CCOc1ccc(NC(=O)CN(C)C(=O)CC(NC(=O)c2ccccc2)c2ccccc2)cc1OCC (stereo not drawn) | -51.9%
COc1ccc(N2CCN(c3cc(C)c4cccc(C)c4n3)CC2)cc1 | 22.7%
COc1ccccc1NC(=O)c1sc2nc(N3CCOCC3)c3c(c2c1N)CCCC3 | 15.2%
COc1cccc(-n2c(SCC(=O)NC3CCCC3)nnc2-c2ccco2)c1 | -73.7%
CC1(c2ccccc2)NC(=O)N(CC(=O)Nc2ccccc2C(=O)NC2CC2)C1=O (stereo not drawn) | -22.5%
COc1ccc(N2CCN(C(CNC(=O)C(=O)NC3CC3)c3ccco3)CC2)cc1 (stereo not drawn) | 13.6%
COC1CCN(C(=O)c2cc(COc3ccc(-n4cncn4)cc3)on2)CC1 | -18.6%
CN1CCN(c2oc(/C=C/c3ccccc3)nc2C#N)CC1 | -53.7%
Cc1cc(N2CCOCC2)n2nc(-c3cccc(F)c3)cc2n1 | 0.119%

SMILES | hERG current change (%, negative = inhibition) at 10uM
Cc1nnc(SCC(=O)NCC2CCCO2)n1-c1ccccc1 (stereo not drawn) | -4.28%
CC1(C)Cc2c(C#N)c(NCCO)nc(-c3ccco3)c2CO1 | -4.23%
CC(C)N(CCc1ccncc1)C(=S)Nc1cccc(Cl)c1 | -71.3%
CCn1c(NCc2cc(OC)c(OC)c(OC)c2)nc2ccccc21.Cl | -25.3%
CN(C)S(=O)(=O)Nc1ccccn1 | 16.5%
Cc1ccc(NC(=O)CN2CCCC2)cc1.Cl | 19.1%
Cc1cc(=O)oc(C)c1C(=O)NCCCN1CCN(c2ccccc2F)CC1 | -40.4%
CSC(=NC#N)N1CCN(c2ccc(Cl)cc2)CC1 | -38.3%
O=C(NCCOc1ccc(Cl)cc1)c1cccc(S(=O)(=O)N2CCCC2)c1 | -51.8%
CC(=O)COc1ccc2c(-c3cccc([N+](=O)[O-])c3)cc(=O)oc2c1 | -25.9%
O=C(COc1ccc(F)cc1)Nc1c(C(=O)N2CCC(N3CCCCC3)CC2)oc2ccccc12 | -81.1%
CCN(Cc1ccncc1)C(=O)c1cc(COc2ccc(OC)cc2Cl)on1 | -22.6%
COc1ccc(C(=O)N(C)CCCC2CCCC2)cc1OC1CCN(C(C)=O)CC1 | -32.2%
CCn1cnc2cc(NCc3nc4ccccc4n3Cc3ccccc3)ccc21 | -65.6%
CC(/C=C/C=C/c1ccccc1)=N/NC(=O)c1ccc2c(c1)OCCO2 | 7.79%
COc1ccc(C2=NS(=O)(=O)N(C)C(C(=O)N3CCOCC3)=C2)cc1OC | -2.16%
CCN(Cc1ccccc1)Cc1ccc(OCc2ccccc2)c(OC)c1 | -31.2%
CCN(CC)CCCN1C(=O)C(O)=C(C(=O)c2sc(C)nc2C)C1c1ccco1 (stereo not drawn) | -0.605%
CC(C)C[C@@H](CSc1ccc(Br)cc1)N1CCN(CC(C)C)CCC1=O | -68.6%
Cc1cc(C(=O)Nn2c(-c3ccncc3)nc3ccccc3c2=O)ccc1[N+](=O)[O-] | 31.8%

SMILES | hERG current change (%, negative = inhibition) at 10uM
O=C(NCc1cccs1)[C@@H]1CSC2c3ccccc3C(=O)N21 (stereo partly drawn) | 8.92%
CN(C)CCNc1nc(-c2ccco2)c2c(c1C#N)CC(C)(C)OC2 | -55.7%
O=[N+]([O-])c1ccc(CSc2ccc(S(=O)(=O)N3CCCC3)cn2)cc1 | -32.6%
Cc1nc([N+](=O)[O-])cn1CC(O)c1ccc(-c2ccccc2)cc1 (stereo not drawn) | -44.3%
CCCN1CCCc2ccccc21.Cl | 7.61%
COc1ccc(NC(=O)CCNS(=O)(=O)c2cc(Br)cnc2N)c(OC)c1 | 8.51%
Cc1ccc(S(=O)(=O)NCCCCCC(=O)NC(C)(C)CO)cc1 | 13.7%
CC(Oc1ccccc1Cl)C(=O)Nc1ccc(S(=O)(=O)Nc2nccs2)cc1 (stereo not drawn) | -0.857%
C=CCNc1nc(-c2c(C)nc3sccn23)cs1 | -10.1%
CCc1nnc(NC(=O)CCC(=O)N2CCN(CCOc3ccc(C)cc3)CC2)s1 | -20.2%
O=C(COC(=O)c1cnccn1)c1ccc(Br)cc1 | 0.614%
CCOC(=O)C1CCCN(C(=O)c2cccc(S(=O)(=O)N3CCOCC3)c2)C1 (stereo not drawn) | 15.6%
CCOC(=O)C1=NNC(C(=O)c2ccc(OC)cc2)C1c1ccccc1 (stereo not drawn) | -9.43%
Cc1ccc(C(=O)NC2CCN(Cc3ccccc3)CC2)cc1S(=O)(=O)N1CCOCC1 | -30.2%
Cl.O=C(c1cccc(S(=O)(=O)N2CCCCC2)c1)N1CCN(Cc2ccccc2)CC1 | -56.6%
Cc1ccc(S(=O)(=O)NC(C)C(c2cccs2)N2CCN(C)CC2)cc1 (stereo not drawn) | -18%
CCS(=O)(=O)NCC(c1ccco1)N1CCN(c2ccccc2F)CC1 (stereo not drawn) | -1.69%
CCOC(=O)N1CCN(c2c(NC3CCN(Cc4ccccc4)CC3)c(=O)c2=O)CC1 | 7.18%
CCOCCCNS(=O)(=O)c1cc2[nH]c3c(c2cc1C)C(=O)CC(C)(C)C3 | -6.44%
CCOC(=O)C1(CC2CCCCO2)CCN(Cc2c(C)cc(C)cc2-n2cccn2)CC1 (stereo not drawn) | -77.8%
